Hit rate of the full screen: of about 5,500 compounds, about 2,000 (36%) were called active. Another 18% or so got no clear call; they are omitted. No stated cut-off is given here; in the data, active means normalized growth mostly below about 0.91 (no sharp cut-off); inconclusive means no clear call, values can overlap the other calls; inactive means mostly above about 0.92. Some of the results follow.
Test: chemical genetic growth profiling, strain panel (AID 1159580);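 further: tested at 20 µM; growth read once vehicle control cultures reached saturation at 30 °C; 1 = growth at the plate median or of vehicle wells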
Conditions: S. cerevisiae deletion strains, growth OD

Measured: normalized growth

CC(CC(=O)C(O)C(C)(C)O)C1C(=O)CC2(C)C3=CCC4C(C)(C)C(OC5OCC(O)C(O)C5O)CCC45CC35C(O)CC12C (stereo not given)
inactive: locus YAL021C, strain ccr4, stronger effect = lower value 1.01 | locus YAL026C, strain drs2, stronger effect = lower value 1.01 | locus YAL030W, strain snc1, stronger effect = lower value 1.01 | locus YBL061C, strain skt5, stronger effect = lower value 1.01 | locus YBR009C, strain hhf1, stronger effect = lower value 1.01 | locus YBR023C, strain chs3, stronger effect = lower value 1.02 | locus YBR171W, strain sec66, stronger effect = lower value 1.03 | locus YBR231C, strain swc5, stronger effect = lower value 1.01 | locus YBR279W, strain paf1, stronger effect = lower value 1.02 | locus YCL011C, strain gbp2, stronger effect = lower value 1.01 | locus YCL016C, strain dcc1, stronger effect = lower value 1.01 | locus YCL061C, strain MRC1, stronger effect = lower value 1.01 | locus YCL069W, strain vba3, stronger effect = lower value 1 | locus YCR088W, strain abp1, stronger effect = lower value 1.02 | locus YDL005C, strain med2, stronger effect = lower value 1.01 | locus YDL040C, strain nat1, stronger effect = lower value 1.02 | locus YDR001C, strain nth1, stronger effect = lower value 1.01 | locus YDR069C, strain doa4, stronger effect = lower value 1.01 | locus YDR137W, strain rgp1, stronger effect = lower value 0.974 | locus YDR159W, strain sac3, stronger effect = lower value 1.02 | locus YDR195W, strain ref2 0.987 | locus YDR297W, strain sur2, stronger effect = lower value 1.01 | locus YDR334W, strain swr1, stronger effect = lower value 1.02 | locus YDR335W, strain msn5, stronger effect = lower value 1.02 | locus YDR392W, strain spt3, stronger effect = lower value 1.04 | locus YEL003W, strain gim4, stronger effect = lower value 1.01 | locus YEL037C, strain rad23, stronger effect = lower value 1.07 | locus YEL061C, strain CIN8 (second series), stronger effect = lower value 1.01 | locus YER015W, strain faa2, stronger effect = lower value 1.01 | locus YER016W, strain bim1, stronger effect = lower value 1.02 | locus YER111C, strain swi4, stronger effect = lower value 1.01 | locus YER155C, strain BEM2 (second series), stronger effect = lower value 1.02 | locus YFR010W, strain ubp6, stronger effect = lower value 1.01 | locus YGL167C, strain pmr1, stronger effect = lower value 1.01 | locus YGL173C, strain kem1, stronger effect = lower value 1.03 | locus YGL227W, strain vid30, stronger effect = lower value 1.01 | locus YGL240W, strain doc1, stronger effect = lower value 1.01 | locus YGL253W, strain hxk2, stronger effect = lower value 1.02 | locus YHR013C, strain ard1, stronger effect = lower value 1.02 | locus YHR027C, strain rpn1, stronger effect = lower value 1.01 | locus YHR142W, strain chs7, stronger effect = lower value 1 | locus YJL092W, strain hpr5, stronger effect = lower value 1.02 | locus YJL095W, strain BCK1 (second series), stronger effect = lower value 1.01 | locus YJL115W, strain asf1, stronger effect = lower value 1.01 | locus YJL129C, strain trk1, stronger effect = lower value 1.02 | locus YJL154C, strain vps35, stronger effect = lower value 1.02 | locus YJL164C, strain tpk1, stronger effect = lower value 1.03 | locus YJL166W, strain qcr8, stronger effect = lower value 1.01 | locus YJL187C, strain SWE1, stronger effect = lower value 1.01 | locus YKL160W, strain elf1, stronger effect = lower value 1.01 | locus YKR026C, strain gcn3, stronger effect = lower value 1.02 | locus YKR091W, strain srl3, stronger effect = lower value 1.02 | locus YLL001W, strain dnm1, stronger effect = lower value 1.03 | locus YLL026W, stronger effect = lower value 1.02 | locus YLL041C, strain sdh2, stronger effect = lower value 1.01 | locus YLR027C, strain aat2, stronger effect = lower value 1 | locus YLR221C, strain rsa3, stronger effect = lower value 1.01 | locus YLR258W, strain gsy2, stronger effect = lower value 1.02 | locus YLR262C, strain YPT6 (second series), stronger effect = lower value 1.02 | locus YLR320W, strain mms22, stronger effect = lower value 1.03 | locus YLR342W, strain FKS1, stronger effect = lower value 1.01 | locus YLR357W, strain rsc2, stronger effect = lower value 1.02 | locus YLR370C, strain arc18, stronger effect = lower value 0.995 | locus YLR384C, strain iki3, stronger effect = lower value 1.01 | locus YML120C, strain ndi1, stronger effect = lower value 1.02 | locus YMR058W, strain fet3, stronger effect = lower value 1.01 | locus YMR125W, strain sto1, stronger effect = lower value 1.03 | locus YMR129W, stronger effect = lower value 1.01 | locus YMR205C, strain PFK2, stronger effect = lower value 1.02 | locus YMR231W, strain pep5, stronger effect = lower value 1 | locus YNL071W, strain lat1, stronger effect = lower value 1.01 | locus YNL209W, strain ssb2, stronger effect = lower value 1.01 | locus YNL248C, strain rpa49, stronger effect = lower value 1.01 | locus YNL322C, strain KRE1 (second series), stronger effect = lower value 1.01 | locus YNR049C, strain mso1, stronger effect = lower value 1.02 | locus YOR001W, strain rrp6, stronger effect = lower value 1.01 | locus YOR070C, strain gyp1, stronger effect = lower value 1.01 | locus YOR080W, strain dia2, stronger effect = lower value 1.02 | locus YOR083W, strain WHI5, stronger effect = lower value 1.02 | locus YOR106W, strain vam3, stronger effect = lower value 1 | locus YOR265W, strain rbl2, stronger effect = lower value 1.01 | locus YOR270C, strain vph1, stronger effect = lower value 1.02 | locus YOR290C, strain snf2, stronger effect = lower value 1.02 | locus YPL051W, strain arl3, stronger effect = lower value 1.01 | locus YPL078C, strain atp4, stronger effect = lower value 1.02 | locus YPL106C, strain sse1, stronger effect = lower value 1 | locus YPL240C, strain hsp82, stronger effect = lower value 1.02

CC(=O)OC1CC[C@@]2(C)C(CC[C@]3(C)C2CCC2C4CC(C)(C)CCC4(C(=O)O)CC[C@]23C)C1(C)C (stereo not given in full)
inactive: locus YBR021W, strain FUR4, stronger effect = lower value 1.02 | locus YBR229C, strain ROT2, stronger effect = lower value 0.998 | locus YCL029C, strain bik1, stronger effect = lower value 0.968 | locus YDL035C, strain GPR1, stronger effect = lower value 1.06 | locus YDL074C, strain BRE1, stronger effect = lower value 1.05 | locus YDL101C, strain DUN1, stronger effect = lower value 0.985 | locus YDL134C, strain PPH21, stronger effect = lower value 1.03 | locus YDL185W, strain tfp1, stronger effect = lower value 0.934 | locus YDL192W, strain arf1, stronger effect = lower value 1.01 | locus YDR101C, strain arx1, stronger effect = lower value 1.02 | locus YDR162C, strain NBP2, stronger effect = lower value 1.01 | locus YDR318W, strain mcm21, stronger effect = lower value 0.993 | locus YDR388W, stronger effect = lower value 0.975 | locus YDR502C, strain sam2, stronger effect = lower value 0.999 | locus YER110C, stronger effect = lower value 0.971 | locus YER155C, strain BEM2, stronger effect = lower value 0.985 | locus YER167W, strain BCK2, stronger effect = lower value 0.998 | locus YGL078C, strain dbp3, stronger effect = lower value 0.974 | locus YGL086W, strain mad1, stronger effect = lower value 1.01 | locus YGL248W, strain PDE1, stronger effect = lower value 1.04 | locus YGR135W, strain pre9, stronger effect = lower value 0.972 | locus YGR252W, strain gcn5, stronger effect = lower value 1.05 | locus YHR030C, strain SLT2, stronger effect = lower value 1.01 | locus YHR079C, strain IRE1 (second series), stronger effect = lower value 0.975 | locus YHR094C, strain hxt1, stronger effect = lower value 0.978 | locus YHR129C, strain ARP1, stronger effect = lower value 1.03 | locus YHR200W, strain rpn10, stronger effect = lower value 0.999 | locus YIL066C, strain RNR3, stronger effect = lower value 1.01 | locus YIL073C, strain SPO22, stronger effect = lower value 0.986 | locus YIL125W, strain kgd1, stronger effect = lower value 0.979 | locus YIR030C, strain dcg1, stronger effect = lower value 0.974 | locus YJL095W, strain BCK1, stronger effect = lower value 1.03 | locus YJL134W, strain LCB3, stronger effect = lower value 0.994 | locus YJL168C, strain set2, stronger effect = lower value 0.977 | locus YJL187C, strain SWE1 (second series), stronger effect = lower value 1.01 | locus YJR043C, strain POL32, stronger effect = lower value 1.07 | locus YJR075W, strain HOC1, stronger effect = lower value 1 | locus YKL009W, strain mrt4, stronger effect = lower value 0.966 | locus YKL068W, stronger effect = lower value 1.02 | locus YKL085W, strain MDH1 (second series), stronger effect = lower value 1.01 | locus YKL085W, strain MDH1, stronger effect = lower value 1.01 | locus YKL190W, strain CNB1, stronger effect = lower value 0.996 | locus YKR001C, strain vps1, stronger effect = lower value 1.01 | locus YLR039C, strain RIC1, stronger effect = lower value 1.11 | locus YLR058C, strain SHM2, stronger effect = lower value 1.02 | locus YLR102C, strain apc9, stronger effect = lower value 0.973 | locus YLR268W, strain sec22, stronger effect = lower value 0.998 | locus YLR330W, strain CHS5, stronger effect = lower value 0.996 | locus YLR371W, strain rom2, stronger effect = lower value 0.968 | locus YLR418C, strain cdc73, stronger effect = lower value 1.02 | locus YML016C, strain PPZ1, stronger effect = lower value 1 | locus YML032C, strain rad52, stronger effect = lower value 0.987 | locus YML124C, strain tub3, stronger effect = lower value 0.991 | locus YMR078C, strain ctf18, stronger effect = lower value 0.968 | locus YMR223W, strain ubp8, stronger effect = lower value 0.976 | locus YMR307W, strain GAS1, stronger effect = lower value 1.25 | locus YNL067W, strain RPL9B, stronger effect = lower value 0.989 | locus YNL153C, strain GIM3, stronger effect = lower value 0.998 | locus YNL233W, strain BNI4, stronger effect = lower value 1.03 | locus YNL250W, strain rad50, stronger effect = lower value 0.92 | locus YNL271C, strain bni1, stronger effect = lower value 0.995 | locus YNL298W, strain CLA4, stronger effect = lower value 0.992 | locus YNL307C, strain MCK1, stronger effect = lower value 1.01 | locus YNR052C, strain pop2, stronger effect = lower value 0.992 | locus YOL006C, strain TOP1, stronger effect = lower value 1.25 | locus YOL012C, strain htz1 1.01 | locus YOL147C, strain pex11, stronger effect = lower value 0.979 | locus YOR061W, strain CKA2, stronger effect = lower value 1 | locus YOR069W, strain VPS5, stronger effect = lower value 1 | locus YOR136W, strain idh2, stronger effect = lower value 0.983 | locus YOR144C, strain elg1, stronger effect = lower value 0.989 | locus YOR184W, strain ser1, stronger effect = lower value 1.08 | locus YOR316C, strain cot1, stronger effect = lower value 0.964 | locus YPR119W, strain clb2, stronger effect = lower value 0.951 | locus YPR141C, strain kar3, stronger effect = lower value 0.975 | locus YPR163C, strain tif3, stronger effect = lower value 0.985 | locus YPR167C, strain met16, stronger effect = lower value 0.99 | strain wtn01, stronger effect = lower value 1.01
